Data reported in PubChem BioAssay (Tox21).
Inconclusive results are not listed. Active and inactive are the calls of the source. Unless noted, calls follow the shape of the full dose curve.

Experiments:
[1] = Nuclear factor erythroid 2-related factor 2/antioxidant responsive element (Nrf2/ARE) small molecule agonists: qHTS cell viability counter screen in human keratinocytes (AID 1919968; active = well fitted curve in the direction sought with a large enough effect in the repeat runs; an effect the other way counts as inactive or inconclusive; also: nearly all actives have a fitted effect of over 55% in size)
Procedure, shortened: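 Fluorescence read-out from CellTiter-Fluor after 1 h at 37 C. Wells held HaCaT-derived ARE-luciferase reporter cells (1,500/well) treated 23 h with DMSO-dissolved compounds. Run in the same wells as the luciferase agonist read.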

[2] = Nuclear factor erythroid 2-related factor 2/antioxidant responsive element (Nrf2/ARE) small molecule agonists: luciferase reporter gene qHTS assay in human keratinocytes (AID 1919969); also: nearly all actives have a fitted effect of over 35% in size
[3] = target: KiSS-1 receptor (Homo sapiens) (UniProt Q969F8); assay: Human kisspeptin (KISS1R) small molecule agonists, calcium flux assay in KISS1R-HEK293 cells (AID 1920064; active = well fitted curve in the direction sought with a large enough effect in the repeat runs; an effect the other way counts as inactive or inconclusive)
Sequence of KiSS-1 receptor (Homo sapiens) (Q969F8 whole entry, looked up): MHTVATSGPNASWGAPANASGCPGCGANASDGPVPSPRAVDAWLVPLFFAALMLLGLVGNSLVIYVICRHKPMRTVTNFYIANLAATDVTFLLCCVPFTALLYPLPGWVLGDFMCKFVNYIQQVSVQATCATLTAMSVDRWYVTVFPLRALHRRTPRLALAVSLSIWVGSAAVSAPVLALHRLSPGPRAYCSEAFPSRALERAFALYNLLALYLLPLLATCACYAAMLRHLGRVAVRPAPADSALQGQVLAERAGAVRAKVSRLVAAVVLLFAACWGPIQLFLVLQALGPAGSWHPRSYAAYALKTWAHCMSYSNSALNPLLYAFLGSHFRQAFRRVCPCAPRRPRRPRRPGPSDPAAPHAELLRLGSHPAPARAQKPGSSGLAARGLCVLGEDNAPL
Procedure, shortened: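 Calcium flux read-out: kinetic fluorescence at Ex/Em=480/540, 1 s intervals over 3 min, after pin-tool compound addition to dye-loaded KISS1R-HEK293 cells. Fifteen concentrations, triplicates.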

[4] = G protein-coupled receptor (GPCR) small molecule agonists, calcium flux assay: HEK293 wild type cell line counter screen (AID 1920065)
Procedure, shortened: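 Agonist mode; 18 h seeding at 37 C, 1 h dye load at 37 C; compounds pinned from DMSO, ATP as positive control; kinetic fluorescence 480/540 nm, 3 min, 1 s reads; 15 concentrations, triplicate.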

[5] = p53 small molecule agonists, cell-based qHTS assay with human liver microsomes (AID 1963577);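 also: p53 response element beta-lactamase reporter cells with liver microsomes plus NADPH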
Procedure, shortened: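 16 h, 37 C exposure of p53RE-bla cells to compounds with human liver microsomes and NADPH (0.5 mg/mL final each); detection via LiveBLAzer mixture, 2 h dark at room temperature.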

[6] = p53 small molecule agonists, cell-based qHTS assay with rat liver microsomes (AID 1963578)
Procedure, shortened: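 With rat liver microsomes and NADPH present (0.5 mg/mL final each), p53RE-bla cells are treated with compound for 16 h at 37 C. LiveBLAzer detection mixture is then applied for 2 h at room temperature in the dark.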

[7] = p53 small molecule agonists, cell-based qHTS assay with human liver microsomes: qHTS cell viability counter screen (AID 1963579); also: nearly all actives have a fitted effect of over 45% in size
Procedure, shortened: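 In this multiplexed counter screen, the reporter plates were subsequently treated with CellTiter-Glo so that cell viability, reflected by luminescence, could be recorded for p53RE-bla cells dosed 16 h with compounds under microsomal activation (HLM and NADPH).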

[8] = p53 small molecule agonists, cell-based qHTS assay with rat liver microsomes: qHTS cell viability counter screen (AID 1963580); also: nearly all actives have a fitted effect of over 45% in size
Procedure, shortened: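 After the beta-lactamase ratio was read, CellTiter-Glo was added to the same wells and luminescence measured at 30 min; cells had been treated 16 h at 37 C with compounds, rat liver microsomes and NADPH (0.5 mg/mL final each).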

[9] = p53 small molecule agonists, cell-based qHTS assay: qHTS cell viability counter screen (AID 1963581); also: nearly all actives have a fitted effect of over 45% in size
Procedure, shortened: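 Cytotoxicity read-out: ATP-based luminescence (CellTiter-Glo, 30 min RT) measured in the same wells as the p53 reporter assay, HCT-116 p53RE-bla cells, 16 h compound exposure at 37 C.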

[10] = p53 small molecule agonists, cell-based qHTS assay (AID 1963582; active = well fitted activation curve with a large enough effect in the signal ratio in the repeat runs, not every such curve was filed as active; the % refers to the signal ratio)
Procedure, shortened: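 Fluorescence intensity read-out of a beta-lactamase reporter under a p53 response element. Cells were exposed to DMSO-dissolved compounds for 16 h at 37 C, then developed with FRET substrate for 2 h at RT.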

[11] = target: 5-hydroxytryptamine receptor 2A (Homo sapiens) (UniProt P28223); assay: 5-hydroxytryptamine receptor 2A (HTR2A) small molecule antagonists, cell-based qHTS assay (AID 1963586); also: nearly all actives have a fitted effect of over 45% in size
Sequence of 5-hydroxytryptamine receptor 2A (Homo sapiens) (P28223 whole entry, looked up): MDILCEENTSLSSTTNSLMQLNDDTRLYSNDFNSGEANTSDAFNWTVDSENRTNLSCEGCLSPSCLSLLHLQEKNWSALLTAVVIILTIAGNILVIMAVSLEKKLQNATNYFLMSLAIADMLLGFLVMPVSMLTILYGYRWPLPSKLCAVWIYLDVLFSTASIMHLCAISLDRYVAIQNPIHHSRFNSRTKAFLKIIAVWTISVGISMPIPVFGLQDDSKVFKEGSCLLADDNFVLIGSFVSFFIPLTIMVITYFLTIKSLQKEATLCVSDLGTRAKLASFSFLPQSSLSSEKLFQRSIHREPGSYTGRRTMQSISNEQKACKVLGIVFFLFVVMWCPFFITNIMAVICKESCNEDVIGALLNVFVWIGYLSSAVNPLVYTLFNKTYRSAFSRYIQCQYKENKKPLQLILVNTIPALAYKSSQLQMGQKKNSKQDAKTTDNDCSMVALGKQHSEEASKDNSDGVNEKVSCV
Procedure, shortened: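 CHO cells stably expressing human HTR2A were plated for 18 h at 37 C, then loaded with calcium dye for 1 h. Compounds were preincubated 5 min at room temperature before DOI (4 nM solution) was added. Kinetic fluorescence was read for 3 min.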

[12] = target: 5-hydroxytryptamine receptor 2A (Homo sapiens) (UniProt P28223); assay: 5-hydroxytryptamine receptor 2A (HTR2A) small molecule agonists, cell-based qHTS assay (AID 1963587); also: nearly all actives have a fitted effect of over 30% in size
Procedure, shortened: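 CHO cells stably expressing human HTR2A, plated 18 h, loaded with calcium dye 1 h at 37 C. Agonist mode: compounds added and intracellular calcium fluorescence recorded kinetically for 2 min at 1 sec intervals.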

[13] = target: Muscarinic acetylcholine receptor M1 (Homo sapiens) (UniProt P11229); assay: Cholinergic receptor muscarinic 1 (CHRM1) small molecule antagonists, cell-based qHTS assay (AID 1963588); also: nearly all actives have a fitted effect of over 40% in size
Sequence of Muscarinic acetylcholine receptor M1 (Homo sapiens) (P11229 whole entry, looked up): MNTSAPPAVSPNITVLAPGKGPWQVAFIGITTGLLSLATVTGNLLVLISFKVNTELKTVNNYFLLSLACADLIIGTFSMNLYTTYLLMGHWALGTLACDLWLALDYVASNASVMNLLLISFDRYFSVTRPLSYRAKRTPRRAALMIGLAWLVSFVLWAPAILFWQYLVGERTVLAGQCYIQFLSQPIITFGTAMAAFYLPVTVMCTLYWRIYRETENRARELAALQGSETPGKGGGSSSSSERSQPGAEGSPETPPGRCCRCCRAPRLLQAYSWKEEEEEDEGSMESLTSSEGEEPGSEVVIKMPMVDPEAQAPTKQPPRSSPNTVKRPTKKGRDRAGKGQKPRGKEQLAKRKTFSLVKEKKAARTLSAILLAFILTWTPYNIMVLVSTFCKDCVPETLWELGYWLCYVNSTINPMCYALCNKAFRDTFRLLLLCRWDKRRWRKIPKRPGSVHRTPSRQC
Procedure, shortened: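 Compounds were tested at 15 concentrations in three independent runs. Dye-loaded CHRM1-CHO cells were exposed 5 min at room temperature before stimulation by acetylcholine added at 50nM. Intracellular calcium was read kinetically on FDSS for 3 min.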

[14] = target: Muscarinic acetylcholine receptor M1 (Homo sapiens) (UniProt P11229); assay: Cholinergic receptor muscarinic 1 (CHRM1) small molecule agonists, cell-based qHTS assay (AID 1963589); also: nearly all actives have a fitted effect of over 35% in size
Procedure, shortened: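 Calcium flux read-out: kinetic fluorescence at 1 sec intervals after pin-tool compound addition to dye-loaded CHRM1-CHO cells (human M1). Agonist mode; 15 concentrations tested in triplicate independent runs.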

[15] = cAMP Responsive Elements (CRE) small molecule agonists, cell-based qHTS assay (AID 1963590)
Procedure, shortened: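 Beta-lactamase reporter readout: LiveBLAzer B/G FRET substrate, 2 h at room temperature, added after 3 h compound treatment of CRE-bla HEK 293T cells at 37 C/5% CO2.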

[16] = cAMP Responsive Elements (CRE) small molecule antagonists, cell-based qHTS assay (AID 1963591; active = well fitted inhibition curve with a large enough effect in the signal ratio in the repeat runs, not every such curve was filed as active; the % refers to the signal ratio)
Procedure, shortened: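 HEK293T CRE-bla; 18 h preincubation; compound pin-transfer; NKH477 0.25 uM final, 3 h, 37 C; LiveBLAzer FRET substrate 2 h RT.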

[17] = target: Beta-2 adrenergic receptor (Homo sapiens) (UniProt P07550); assay: Adrenergic beta2 receptor (ADRB2) small molecule antagonists, cell-based qHTS assay (AID 1963592); also: series mostly up to about 92 µM; nearly all actives have a fitted effect of over 50% in size
Sequence of Beta-2 adrenergic receptor (Homo sapiens) (P07550 whole entry, looked up): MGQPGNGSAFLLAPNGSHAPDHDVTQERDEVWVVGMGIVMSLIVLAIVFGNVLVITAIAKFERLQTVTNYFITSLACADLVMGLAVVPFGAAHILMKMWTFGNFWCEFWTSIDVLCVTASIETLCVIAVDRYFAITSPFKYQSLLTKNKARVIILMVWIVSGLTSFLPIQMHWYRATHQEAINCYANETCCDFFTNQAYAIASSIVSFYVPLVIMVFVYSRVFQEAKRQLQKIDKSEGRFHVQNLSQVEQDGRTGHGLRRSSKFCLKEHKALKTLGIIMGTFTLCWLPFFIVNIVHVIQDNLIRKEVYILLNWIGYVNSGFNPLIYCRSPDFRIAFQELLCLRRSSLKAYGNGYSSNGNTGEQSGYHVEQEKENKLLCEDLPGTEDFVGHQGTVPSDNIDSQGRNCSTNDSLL
Procedure, shortened: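 Assay format: CHO-ADRB2 cells, 18-20hr seeding at 37C/5% CO2, then compound plus 1nM isoproterenol agonist mix for 0.5hr RT. Homogeneous time-resolved fluorescence cAMP detection after 1hr, expressed as 665/615 nm ratio.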

[18] = target: D(2) dopamine receptor (Homo sapiens) (UniProt P14416); assay: Dopamine D2 receptor (DRD2) small molecule agonists, cell-based qHTS assay (AID 1963594); also: nearly all actives have a fitted effect of over 35% in size
Sequence of D(2) dopamine receptor (Homo sapiens) (P14416 whole entry, looked up): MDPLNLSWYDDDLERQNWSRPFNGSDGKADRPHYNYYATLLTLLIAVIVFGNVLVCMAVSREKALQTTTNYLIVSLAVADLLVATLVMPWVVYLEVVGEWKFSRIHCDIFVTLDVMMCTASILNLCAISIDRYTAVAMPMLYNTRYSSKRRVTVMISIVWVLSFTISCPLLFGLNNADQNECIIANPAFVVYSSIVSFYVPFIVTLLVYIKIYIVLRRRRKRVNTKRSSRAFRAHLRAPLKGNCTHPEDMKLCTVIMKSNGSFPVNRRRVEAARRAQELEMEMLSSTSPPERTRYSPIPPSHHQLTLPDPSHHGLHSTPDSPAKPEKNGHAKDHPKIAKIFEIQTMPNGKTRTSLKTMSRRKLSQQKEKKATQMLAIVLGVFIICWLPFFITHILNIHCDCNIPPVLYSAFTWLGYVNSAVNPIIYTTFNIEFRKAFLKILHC
Procedure, shortened: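 HEK293 cells stably expressing human DRD2, pre-treated with PDE inhibitor Ro20-1724 (0.1 mM final) and compound 10 min at room temperature, then stimulated with NKH477 (200nM […]) for 30 min. cAMP read by HTRF (665/620 nm).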

[19] = target: D(2) dopamine receptor (Homo sapiens) (UniProt P14416); assay: Dopamine D2 receptor (DRD2) small molecule antagonists, cell-based qHTS assay (AID 1963595; active = well fitted inhibition curve with a large enough effect in the signal ratio in the repeat runs, with a control signal flat; the % refers to the signal ratio)
Procedure, shortened: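 In this cell-based antagonist screen, compounds act for 10 min at room temperature before a 30 min challenge with 12 nM quinpirole and 200 nM NKH477. cAMP is quantified by HTRF competition in DRD2-HEK293 cells containing 0.1 mM Ro20-1724.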

[20] = target: Gonadotropin-releasing hormone receptor (Homo sapiens) (UniProt P30968); assay: Human gonadotropin-releasing hormone receptor (GnRHR) small molecule agonists, calcium flux assay in GnRHR-HEK293 cells (AID 1920063); also: nearly all actives have a fitted effect of over 35% in size
Sequence of Gonadotropin-releasing hormone receptor (Homo sapiens) (P30968 whole entry, looked up): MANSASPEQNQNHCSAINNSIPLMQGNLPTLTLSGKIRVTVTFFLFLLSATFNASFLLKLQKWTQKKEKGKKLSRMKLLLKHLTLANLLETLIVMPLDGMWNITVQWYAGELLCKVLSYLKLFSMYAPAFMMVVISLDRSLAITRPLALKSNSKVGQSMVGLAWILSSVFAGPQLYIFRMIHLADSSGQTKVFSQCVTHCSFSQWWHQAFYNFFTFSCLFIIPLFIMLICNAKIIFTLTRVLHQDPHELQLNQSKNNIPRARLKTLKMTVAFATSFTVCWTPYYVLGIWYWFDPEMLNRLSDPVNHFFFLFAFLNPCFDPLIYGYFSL
Procedure, shortened: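 Calcium-dye fluorescence, Ex/Em=480/540, recorded every 1 sec over 3 min after compound addition to GnRHR-HEK293 cells. Cells had been seeded 18 hours earlier and dye-loaded for 1 hour at 37 C. Fifteen concentrations, triplicates.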
% is scaled to controls: 0 for no effect and ±100 for the full control effect.

Cc1c(C)c2c(c(C)c1OC(=O)CCC(=O)O)CC[C@@](C)(CCC[C@H](C)CCC[C@H](C)CCCC(C)C)O2
inactive: Potency [1] | Potency [2] | outcome [3] | outcome [4] | Potency [5] | Potency [6] | Potency [7] | Potency [8] | Potency [9] | Potency [10] | Potency [11] | Potency [12] | Potency [13] | Potency [14] | Potency [15] | Potency [16] | Potency [17] | Potency [18] | Potency [19]

Cc1ccc(-n2nc(C(C)(C)C)cc2NC(=O)Nc2ccc(OCCN3CCOCC3)c3ccccc23)cc1
inactive: Potency [1] | Potency [2] | Potency [20] | outcome [4] | Potency [5] | Potency [6] | Potency [8] | Potency [9] | Potency [11] | Potency [12] | Potency [14] | Potency [18] | Potency [19]

CCN1CCCC1CNC(=O)c1cc(S(N)(=O)=O)ccc1OC (configuration not stated)
inactive: Potency [1] | Potency [2] | Potency [20] | Potency [5] | Potency [7] | Potency [17] | Potency [18]

COC(=O)C1CC(=O)C(C(=O)OC)CC1=O (configuration not stated)
inactive: activity change, negative = cytotoxicity [1] 2.06% [at 8.39 µM] | activity, positive = activation [2] -3.71% [at 8.39 µM] | activity change [20] 0.483% [at 5.22 µM, active compounds read high] | activation [4] -0.0233% [at 5.23 µM] | activation [5] -0.316% [at 5.99 µM] | activation [6] -0.919% [at 5.99 µM] | activity change, negative = cytotoxicity [8] -4.56% [at 5.99 µM] | activity change, negative = cytotoxicity [9] -4.07% [at 5.99 µM] | activation [10] -3.72% [at 5.99 µM] | activity, negative = inhibition [11] 1.92% [at 5.62 µM] | activation [12] 7.2% [at 7.02 µM] | activity, negative = inhibition [13] 62.7% [at 5.58 µM] | activation [14] 0.037% [at 6.97 µM] | activation [15] 0.379% [at 8.39 µM] | activity change, negative = inhibition [16] -7.12% [at 8.39 µM] | activity change, negative = inhibition [17] 3.63% [at 8.39 µM] | activation [18] -0.218% [at 8.39 µM] | activity change, negative = inhibition [19] -0.133% [at 8.38 µM]

COc1cc2c(cc1OC)CN(C(=O)[C@H](C)N[C@@H](CCc1ccccc1)C(=O)O)[C@H](C(=O)O)C2
inactive: Potency [1] | Potency [2] | Potency [20] | outcome [4] | Potency [5] | Potency [7] | Potency [8] | Potency [9] | Potency [11] | Potency [12] | Potency [13] | Potency [14] | Potency [15] | Potency [16] | Potency [17] | Potency [18] | Potency [19]

Cc1occc(=O)c1OC(=O)C(C)C
inactive: Potency [1] | Potency [2] | Potency [20] | outcome [4] | Potency [5] | Potency [6] | Potency [7] | Potency [8] | Potency [11] | Potency [12] | Potency [15] | Potency [16] | Potency [17] | Potency [18] | Potency [19]

N#Cc1ccc(C(=O)O)cc1
inactive: Potency [1] | Potency [2] | Potency [20] | outcome [4] | Potency [5] | Potency [7] | Potency [8] | Potency [9] | Potency [10] | Potency [12] | Potency [13] | Potency [14] | Potency [15] | Potency [17] | Potency [18] | Potency [19]

O=C(OCC1(COC(=O)c2cccnc2)CCCC(COC(=O)c2cccnc2)(COC(=O)c2cccnc2)C1O)c1cccnc1
inactive: Potency [1] | Potency [2] | outcome [3] | outcome [4] | Potency [5] | Potency [6] | Potency [7] | Potency [8] | Potency [9] | Potency [10] | Potency [11] | Potency [12] | Potency [13] | Potency [14] | Potency [17] | Potency [18] | Potency [19]
